# Measurements taken from PubChem BioAssay AID1159580 (chemical genetic matrix, 2015).
# “And” between values parts separate entries of the source, which are not always exact repeats. Equal entries are not always repeated. Hit rate of the full screen: of about 5,500 compounds, about 2,000 (36%) were called active. Roughly 18% stayed inconclusive and do not appear here. This is one part of the list. A number with no mark means an inactive call. Rule as the data show it: active = normalized growth mostly below about 0.91 (no sharp cut-off); inconclusive = no clear call, values can overlap the other calls; inactive = mostly above about 0.92.
# Assay: chemical genetic growth profiling, strain panel (AID 1159580);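 also: tested at 20 µM; growth read once vehicle control cultures reached saturation at 30 °C; 1 = growth at the plate median or of vehicle wells; lower values mean less growth of the strain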
# Details: S. cerevisiae deletion strains, growth OD
smiles,measurement,setting,value
CC(C)c1c(O)ccc2c1CCC1[C@@](C)(C=O)CCC[C@]21C (stereo not given in full),normalized growth,"locus YAL021C, strain ccr4, hits give low values",0.984
same,normalized growth,"locus YAL026C, strain drs2, hits give low values",0.93
same,normalized growth,"locus YAL030W, strain snc1, hits give low values",0.79 (active)
same,normalized growth,"locus YBL061C, strain skt5, hits give low values",0.833 (active)
same,normalized growth,"locus YBR009C, strain hhf1, hits give low values",0.476 (active)
same,normalized growth,"locus YBR021W, strain FUR4, hits give low values",0.476 (active)
same,normalized growth,"locus YBR023C, strain chs3, hits give low values",0.821 (active)
same,normalized growth,"locus YBR171W, strain sec66, hits give low values",0.97
same,normalized growth,"locus YBR229C, strain ROT2, hits give low values",0.713 (active)
same,normalized growth,"locus YBR231C, strain swc5, hits give low values",0.722 (active)
same,normalized growth,"locus YBR279W, strain paf1, hits give low values",0.955
same,normalized growth,"locus YCL011C, strain gbp2, hits give low values",0.783 (active)
same,normalized growth,"locus YCL016C, strain dcc1, hits give low values",0.803 (active)
same,normalized growth,"locus YCL029C, strain bik1, hits give low values",0.52 (active)
same,normalized growth,"locus YCL061C, strain MRC1, hits give low values",1
same,normalized growth,"locus YCL069W, strain vba3, hits give low values",1.01
same,normalized growth,"locus YCR088W, strain abp1, hits give low values",0.996
same,normalized growth,"locus YDL005C, strain med2, hits give low values",1.01
same,normalized growth,"locus YDL035C, strain GPR1, hits give low values",0.425 (active)
same,normalized growth,"locus YDL040C, strain nat1, hits give low values",1.01
same,normalized growth,"locus YDL074C, strain BRE1, hits give low values",0.12 (active)
same,normalized growth,"locus YDL101C, strain DUN1, hits give low values",0.517 (active)
same,normalized growth,"locus YDL185W, strain tfp1, hits give low values",0.469 (active)
same,normalized growth,"locus YDL192W, strain arf1, hits give low values",0.246 (active)
same,normalized growth,"locus YDR001C, strain nth1, hits give low values",1.01
same,normalized growth,"locus YDR069C, strain doa4, hits give low values",0.923
same,normalized growth,"locus YDR101C, strain arx1, hits give low values",0.631 (active)
same,normalized growth,"locus YDR137W, strain rgp1, hits give low values",0.237 (active)
same,normalized growth,"locus YDR159W, strain sac3, hits give low values",0.54 (active)
same,normalized growth,"locus YDR162C, strain NBP2, hits give low values",0.171 (active)
same,normalized growth,"locus YDR195W, strain ref2",0.431 (active)
same,normalized growth,"locus YDR297W, strain sur2, hits give low values",0.772 (active)
same,normalized growth,"locus YDR318W, strain mcm21, hits give low values",0.35 (active)
same,normalized growth,"locus YDR334W, strain swr1, hits give low values",1.01
same,normalized growth,"locus YDR335W, strain msn5, hits give low values",0.987
same,normalized growth,"locus YDR388W, hits give low values",0.732 (active)
same,normalized growth,"locus YDR392W, strain spt3, hits give low values",0.415 (active)
same,normalized growth,"locus YDR502C, strain sam2, hits give low values",0.35 (active)
same,normalized growth,"locus YEL003W, strain gim4, hits give low values",0.834 (active)
same,normalized growth,"locus YEL037C, strain rad23, hits give low values",1
same,normalized growth,"locus YEL061C, strain CIN8 (second series), hits give low values",0.99
same,normalized growth,"locus YER016W, strain bim1, hits give low values",0.789 (active)
same,normalized growth,"locus YER110C, hits give low values",0.853 (active)
same,normalized growth,"locus YER111C, strain swi4, hits give low values",0.999
same,normalized growth,"locus YER155C, strain BEM2 (second series), hits give low values",1
same,normalized growth,"locus YER155C, strain BEM2, hits give low values",0.0936 (active)
same,normalized growth,"locus YER167W, strain BCK2, hits give low values",0.336 (active)
same,normalized growth,"locus YFR010W, strain ubp6, hits give low values",1
same,normalized growth,"locus YGL078C, strain dbp3, hits give low values",0.886 (active)
same,normalized growth,"locus YGL086W, strain mad1, hits give low values",0.274 (active)
same,normalized growth,"locus YGL167C, strain pmr1, hits give low values",0.945
same,normalized growth,"locus YGL173C, strain kem1, hits give low values",1.01
same,normalized growth,"locus YGL227W, strain vid30, hits give low values",0.997
same,normalized growth,"locus YGL240W, strain doc1, hits give low values",0.926
same,normalized growth,"locus YGL248W, strain PDE1, hits give low values",0.36 (active)
same,normalized growth,"locus YGL253W, strain hxk2, hits give low values",0.96
same,normalized growth,"locus YGR078C, strain PAC10, hits give low values",0.303 (active)
same,normalized growth,"locus YGR135W, strain pre9, hits give low values",0.601 (active)
same,normalized growth,"locus YGR252W, strain gcn5, hits give low values",0.248 (active)
same,normalized growth,"locus YHR013C, strain ard1, hits give low values",1.14
same,normalized growth,"locus YHR030C, strain SLT2, hits give low values",0.756 (active)
same,normalized growth,"locus YHR079C, strain IRE1 (second series), hits give low values",0.579 (active)
same,normalized growth,"locus YHR079C, strain IRE1, hits give low values",0.791 (active)
same,normalized growth,"locus YHR094C, strain hxt1, hits give low values",0.392 (active)
same,normalized growth,"locus YHR129C, strain ARP1, hits give low values",0.143 (active)
same,normalized growth,"locus YHR142W, strain chs7, hits give low values",0.899
same,normalized growth,"locus YHR200W, strain rpn10, hits give low values",0.578 (active)
same,normalized growth,"locus YIL066C, strain RNR3, hits give low values",0.303 (active)
same,normalized growth,"locus YIL073C, strain SPO22, hits give low values",0.554 (active)
same,normalized growth,"locus YIL125W, strain kgd1, hits give low values",0.621 (active)
same,normalized growth,"locus YIR030C, strain dcg1, hits give low values",0.607 (active)
same,normalized growth,"locus YJL092W, strain hpr5, hits give low values",0.995
same,normalized growth,"locus YJL095W, strain BCK1 (second series), hits give low values",0.35 (active)
same,normalized growth,"locus YJL095W, strain BCK1, hits give low values",0.0842 (active) and 0.826 (active)
same,normalized growth,"locus YJL115W, strain asf1, hits give low values",1.02
same,normalized growth,"locus YJL129C, strain trk1, hits give low values",0.505 (active)
same,normalized growth,"locus YJL134W, strain LCB3, hits give low values",0.729 (active)
same,normalized growth,"locus YJL154C, strain vps35, hits give low values",1.02
same,normalized growth,"locus YJL164C, strain tpk1, hits give low values",0.578 (active)
same,normalized growth,"locus YJL166W, strain qcr8, hits give low values",0.643 (active)
same,normalized growth,"locus YJL168C, strain set2, hits give low values",0.921 (active)
same,normalized growth,"locus YJL187C, strain SWE1 (second series), hits give low values",0.346 (active)
same,normalized growth,"locus YJR066W, strain TOR1, hits give low values",0.826
same,normalized growth,"locus YJR075W, strain HOC1, hits give low values",0.482 (active)
same,normalized growth,"locus YKL009W, strain mrt4, hits give low values",0.998
